# According to ChEMBL document CHEMBL5308541, “MAIP: An Open-Source Tool to Enrich High-Throughput Screening Output and Identify Novel, Druglike Molecules with Antimalarial Activity” (ACS Med Chem Lett, 2023):
# Hit rate of the full screen: of about 4,800 compounds, about 410 (8.5%) showed an effect of 50% or more. Only a selection was taken, and strong results are over-represented in it overall.
# Test system: Plasmodium falciparum
# Assay: Confirmatory screen in NF54 pLDH assay, in single point, at 2uM, 72h
# Type: functional, Erythrocyte
# Settings: timepoint 72 hour
row,SMILES,% Inhibition [%]
1,COc1ccc2[nH]cc(C3=CCN(c4ccc5nnc(-c6ccccc6F)n5n4)CC3)c2c1,41
2,Cn1cncc1[C@@H]1CNC[C@H]1CNC(=O)c1ccccc1NC1CCCCC1,73
3,Cc1cc(N2CCC(NC3CCNC(c4ccccc4)C3)CC2)nc(C)n1 (stereo not given),33
4,CN1CCN(CCOc2ccccc2CN(C)Cc2cc3cc(F)ccc3[nH]2)CC1,104
5,CCCN1CCC(N2CC(c3cccnc3)C(c3nc(C4CCCC4)no3)C2)CC1 (stereo not given),10
6,O=C1CN(C(=O)c2ccnc3ccccc23)CCN1Cc1ccccc1F,63
7,CCCN(CCN1CCN(CC)CC1)c1nc(-c2ccccn2)nc2c1CCC2,10
8,Cc1cc(NCCCN2CCC[C@H](O)C2)c2cc(F)ccc2n1,31
9,CN1CCC(N2CCC(NC(=O)c3ccc(S(=O)(=O)N(C)C4CCCCC4)cc3)CC2)CC1,39
10,NC(=O)[C@]1(O)CCN(c2ccnc3ccc(Oc4ccccc4)cc23)C1,33
11,O=C(CCc1nnc(-c2ccc(-c3ccccc3)cc2)o1)NC[C@@H]1CCCN2CCCC[C@H]12,86
12,CN1CCC(N(C)C[C@H](Nc2ncnc3ccccc23)c2ccccc2)CC1,102
13,COCCN1CCC[C@@]2(CCN(c3ccnc4cc(Cl)ccc34)C2)C1,101
14,Cc1ccc2nccc(N3CCC(N4CCC(O)CC4)CC3)c2c1,12
15,O[C@@H](CNCc1cc2cc(Cl)c(Cl)cc2[nH]1)c1ccc(F)cc1,80
16,O[C@H](COc1ccccc1CNCc1cc(-c2ccccc2)[nH]n1)CN1CCCCC1,103
17,Oc1ccc(OC(F)(F)F)cc1-c1ccc2nccn2n1,92
18,c1ccc(CN2CCC(CCNC[C@@H]3CCCN4CCCC[C@H]34)CC2)cc1,63
19,COc1ccc2c(N3CC[C@H](CN4CCCC4)C3)ccnc2c1,102
20,CN(CCCn1ccnc1)c1ccnc2cc(Br)ccc12,98
21,CC(C)c1ccc(-c2noc(CCN3CCN(CCCN(C)C)CC3)n2)cc1,30
22,CN1CCN(CCNC2CCN3CCCC3C2)C(c2ccccc2)C1 (stereo not given),28

row,SMILES,% Inhibition [%]
1,Cc1cc(NC[C@H]2CN(CC(C)C)CCO2)c2ccccc2n1,28
2,COc1ccc(CNCc2cc3ccccc3[nH]2)cc1CN(C)C,36
3,Brc1ccc2[nH]c3c(c2c1)CCCC3NC1CCc2[nH]cnc2C1 (stereo not given),104
4,CCc1ccc2ncnc(NCCCN3CCN(CCO)CC3)c2c1,85
5,O=C(NCCN1CCCCC1)c1cccc(-c2cnc3ccc(F)cn23)c1,21
6,CCOc1cc2nccc(N3C[C@H]4CN(C)C[C@H]4C3)c2cc1OCC,96
7,CCc1cc(Nc2ccc(N3CCOCC3)nc2)nc(-c2ccncc2)n1,42
8,CN(C)CCN1CCC(NC2CCC(O)(c3cccc(Cl)c3)CC2)CC1 (stereo not given),33
9,CN(C)C1(CNc2nc(C(F)(F)F)nc3cc4c(cc23)OCO4)CCCCCC1,49
10,CN(C)CCN1CCC(CNCc2ccc3ncccc3c2)CC1,29
11,COc1ccc(-c2cncc(C(=O)NCC3CCN(CCN(C)C)CC3)c2)cc1,96
12,CCN1CCN(C[C@@H](C)CNCc2cc(-c3ccccc3)ccc2OC)CC1,-4
13,c1ccc(CNc2ccc(-c3noc(C45CCCN(CCC4)C5)n3)cn2)cc1,99
14,Cc1cnccc1NCCNCc1cccc(OCCCCN2CCOCC2)c1,95
15,O[C@@]1(c2c[nH]nn2)CCN(c2ccnc3cc(Cl)ccc23)C1,98
16,CN1CCN(CC2CCN(c3ccnc4ccccc34)CC2)CC1,103
17,Cc1cccc(N2CCC(NCc3cc(C)cc(CN4CCN(C)CC4)c3C)CC2)c1,84
18,COc1ccc2cc(NC(=O)c3cc(-c4c(C)nn(C)c4C)[nH]n3)cnc2c1,81
19,COCCN1CC[C@H](CN(C)c2ccnc3cc(Cl)ccc23)C1,102
20,OC[C@H](CNCc1cc2ccc(F)cc2[nH]1)c1ccccc1Cl,82
21,Clc1ccc2[nH]c3c(c2c1)CCCC3NC1CCN(C2CCOC2)CC1 (stereo not given),96
22,O=C(NCc1ccc(OC(F)(F)F)cc1)N(CCN1CCCC1)[C@H]1CCCNC1,33

row,SMILES,% Inhibition [%]
1,CCCC(=O)NC1COCC1Cc1ccncc1 (stereo not given),86
2,Cc1cc(C)c(CN2CCN(C)CC2)cc1CNCCCn1ccnc1C,44
3,COCCN1CC[C@H](CNC2CCN(c3ncc4ccc(F)cc4n3)CC2)C1,71
4,CC(C)CCOc1ccc2[nH]c(-c3cc(N4CCC[C@@H]4CS(C)(=O)=O)ccn3)cc2c1,98
5,Cc1nc(N2CCN(C)CC2)cc(N2CCN(S(=O)(=O)c3ccccc3C(F)(F)F)CC2)n1,56
6,CCN1CCN(c2ccccc2CNCCC2CCN(C)CC2)CC1,2
7,CN(C)Cc1cccc(CCNCc2csc(-c3ccc(C(F)(F)F)cc3)n2)c1,88
8,O=C(Nc1cncnc1N1CCCC1)c1cc(F)cc2[nH]cnc12,-8
9,NCC1(O)CCN(c2ccnc3cc(F)c(Cl)cc23)CC1,97
10,O=C(NCc1ccc(N2CCNCC2)c(F)c1)c1ccc(-c2noc(C(F)(F)F)n2)cc1,54
11,Cn1nnc(C(=O)N2CCCCC23CCCCCC3)n1,59
12,COCCN1CCC[C@H](CNCc2cnn(-c3ccc4ccccc4c3)c2)C1,13
13,Cc1cnccc1N1CCCN(Cc2ccccc2OCCN2CCN(C)CC2)CC1,102
14,CN(C)C1CCN(CCN[C@H]2CCc3ccc(F)cc32)CC1,97
15,O[C@H]1CCN(Cc2ccccc2CNc2cccc(-n3ccnc3)n2)C1,101
16,CCN1CCC(N2CCC(C(=O)NCCc3ccc(OC(F)(F)F)cc3)CC2)CC1,53
17,CCCc1cccc(CNC2CCN(C3CCN(C)CC3)CC2)c1,71
18,OC1(c2ccc(Cl)cc2)CCN(C[C@@H]2CCCN3CCCC[C@H]23)CC1,88
19,FC(F)(F)c1ccc(-c2c(-c3ccccc3)ncn2Cc2ncn[nH]2)cc1,7
20,COc1ccc2c(O)c(Br)c(C)nc2c1,72
21,COC(=O)c1cn(CCNc2ccnc3cc(Cl)ccc23)cc2c(O)nnc1-2,103
